# The whole screen tested about 2,700 compounds, of which about 160 (5.9%) showed an effect of 50% or more. The list comes from a sample in which strong results are over-represented; it also holds similar structures and randomly drawn compounds.
# Biological target: Nonstructural protein 3 (Zika virus) (UniProt A0A024AXB9)
# [1] = PRVABC59, Concentration 15.0 uM, Number of replicates 1.0
# [2] = PRVABC59, Concentration 50.0 uM, Number of replicates 1.0
# Nonstructural protein 3 (Zika virus), sequence (A0A024AXB9 as listed by the source): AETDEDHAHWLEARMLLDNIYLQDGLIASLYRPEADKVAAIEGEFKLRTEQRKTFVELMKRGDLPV
smiles,measurement,setting,value
COc1cc(NC(=O)c2cc(Cl)ccc2NS(=O)(=O)c2ccc(Oc3ccccc3Cl)cc2)cc(OC)c1,inhibition,[1],24.1%
COc1ccc(NC(=O)c2cc(Cl)ccc2NS(=O)(=O)c2ccc(Oc3ccccc3Cl)cc2)cc1C(F)(F)F,inhibition,[1],51.3%
O=C(Nc1cc(Br)ccc1F)c1cc(Cl)ccc1NS(=O)(=O)c1ccc(Oc2ccccc2Cl)cc1,inhibition,[1],24.4%
COc1cc(NC(=O)c2cc(Cl)ccc2NS(=O)(=O)c2ccc(Oc3ccccc3Cl)cc2)ccc1Br,inhibition,[1],60.4%
CC(=O)Nc1ccc(NC(=O)c2cc(Cl)ccc2NS(=O)(=O)c2ccc(Oc3ccccc3Cl)cc2)c(C(F)(F)F)c1,inhibition,[1],23.4%
O=C(Nc1ccc(Br)cc1O)c1cc(Cl)ccc1NS(=O)(=O)c1ccc(Oc2ccccc2Cl)cc1,inhibition,[1],58.9%
Cc1ccc(NC(=O)c2cc(Cl)ccc2NS(=O)(=O)c2ccc(Oc3ccccc3Cl)cc2)cc1Br,inhibition,[1],43.3%
COc1ccc(-c2cc(NC(=O)c3cc(Cl)ccc3NS(=O)(=O)c3ccc(Oc4ccccc4Cl)cc3)[nH]n2)cc1,inhibition,[1],57.5%
O=C(Nc1ccc(Br)c(C(F)(F)F)c1)c1cc(Cl)ccc1NS(=O)(=O)c1ccc(Oc2ccccc2Cl)cc1,inhibition,[1],29.1%
O=C(Nc1ccc(F)c(Br)c1)c1cc(Cl)ccc1NS(=O)(=O)c1ccc(Oc2ccccc2Cl)cc1,inhibition,[1],48.7%
O=C(Nc1cccc(Cl)c1Br)c1cc(Cl)ccc1NS(=O)(=O)c1ccc(Oc2ccccc2Cl)cc1,inhibition,[1],25.4%
COc1ccc(Cl)c(NC(=O)c2cc(Cl)ccc2NS(=O)(=O)c2ccc(Oc3ccccc3Cl)cc2)c1,inhibition,[1],25.8%
O=Cc1ccc(N2CCC(C(=O)Nc3ccc(-n4cccn4)cc3)CC2)cc1,inhibition,[2],21.4%
Cn1cc(NC(=O)c2ccccc2-c2ccc(C(=O)O)nc2)cn1,inhibition,"PRVABC59, Concentration 49.5 uM, Number of replicates 2.0, Standard deviation 2.4498358087391408 %",-1.15%
same,inhibition,"PRVABC59, Concentration 99.01 uM, Number of replicates 2.0, Standard deviation 1.6656005687321722 %",-0.876%
same,inhibition,"PRVABC59, Concentration 198.0 uM, Number of replicates 2.0, Standard deviation 2.3203289956835937 %",3.27%
O=C(NCCc1c[nH]c2cccnc12)[C@@]1(c2ccc(F)cc2)CCCNC1,inhibition,"PRVABC59, Concentration 49.5 uM, Number of replicates 2.0, Standard deviation 1.1099611949443484 %",2.3%
same,inhibition,"PRVABC59, Concentration 99.01 uM, Number of replicates 2.0, Standard deviation 0.8664361984862207 %",-0.092%
same,inhibition,"PRVABC59, Concentration 198.0 uM, Number of replicates 2.0, Standard deviation 1.4816570758007732 %",-1.42%
O=C(c1cc(Cl)ccc1NS(=O)(=O)c1ccc(Oc2ccccc2Cl)cc1)N1CCN(C(=O)[C@@H]2CCCO2)CC1,inhibition,[1],-3.32%
CC(C)c1cccc(C(C)C)c1NC(=O)C1CCN(c2ccc(C=O)cc2)CC1,inhibition,[2],22.1%
O=Cc1ccc(N2CCC(C(=O)N3CCC(Cc4ccccc4)CC3)CC2)cc1,inhibition,[2],24.7%
CNC(=O)[C@H]1CCN(S(=O)(=O)c2ccc(Oc3ccccc3Cl)cc2)C1,inhibition,"PRVABC59, Concentration 49.5 uM, Number of replicates 2.0, Standard deviation 2.3503648629811855 %",6.33%
same,inhibition,"PRVABC59, Concentration 99.01 uM, Number of replicates 2.0, Standard deviation 2.692773952478603 %",8.32%
same,inhibition,"PRVABC59, Concentration 198.0 uM, Number of replicates 2.0, Standard deviation 0.3043636351088153 %",5.71%
CC(=O)N1CCC(N(C)C(=O)c2cc(Cl)ccc2NS(=O)(=O)c2ccc(Oc3ccccc3Cl)cc2)CC1,inhibition,[1],11.3%
Cc1cc(CO)c2cccc(CC(=O)NCCc3ncc[nH]3)c2n1,inhibition,"PRVABC59, Concentration 49.95 uM, Number of replicates 2.0, Standard deviation 0.020358613704702253 %",12.5%
same,inhibition,"PRVABC59, Concentration 99.9 uM, Number of replicates 2.0, Standard deviation 0.02544995300481825 %",32.3%
CCc1cc(Br)ccc1NC(=O)c1cc(Cl)ccc1NS(=O)(=O)c1ccc(Oc2ccccc2Cl)cc1,inhibition,[1],41.5%
O=C(Nc1ncc(Br)nc1Cl)c1cc(Cl)ccc1NS(=O)(=O)c1ccc(Oc2ccccc2Cl)cc1,inhibition,[1],16.8%
COc1cc(Cl)c(C)cc1NC(=O)c1cc(Cl)ccc1NS(=O)(=O)c1ccc(Oc2ccccc2Cl)cc1,inhibition,[1],22.4%
O=C(Nc1ncc(Br)cc1O)c1cc(Cl)ccc1NS(=O)(=O)c1ccc(Oc2ccccc2Cl)cc1,inhibition,[1],55.3%
COc1ncc(Br)cc1NC(=O)c1cc(Cl)ccc1NS(=O)(=O)c1ccc(Oc2ccccc2Cl)cc1,inhibition,[1],22.9%
COc1ncc(NC(=O)c2cc(Cl)ccc2NS(=O)(=O)c2ccc(Oc3ccccc3Cl)cc2)cc1Br,inhibition,[1],67.3%
O=C(Nc1cnc(Cl)c(Br)c1)c1cc(Cl)ccc1NS(=O)(=O)c1ccc(Oc2ccccc2Cl)cc1,inhibition,[1],23%
O=C(Nc1ncc(F)cc1Br)c1cc(Cl)ccc1NS(=O)(=O)c1ccc(Oc2ccccc2Cl)cc1,inhibition,[1],23.4%
COc1cc(Br)ccc1NC(=O)c1cc(Cl)ccc1NS(=O)(=O)c1ccc(Oc2ccccc2Cl)cc1,inhibition,[1],56.4%
COc1ccc(CNC(=O)c2cc(Cl)ccc2NS(=O)(=O)c2ccc(Oc3ccccc3Cl)cc2)cc1F,inhibition,[1],26.5%
O=C(c1cc(Cl)ccc1NS(=O)(=O)c1ccc(Oc2ccccc2Cl)cc1)N1CCN(c2ncccn2)CC1,inhibition,[1],7.48%
O=Cc1ccc(N2CCC(C(=O)Nc3ccccc3I)CC2)cc1,inhibition,[2],24.9%
O=Cc1ccc(N2CCC(C(=O)Nc3ccc(Br)c(Cl)c3Cl)CC2)cc1,inhibition,[2],20.9%
CC(C)(C)N(C[C@H](O)c1ccc(O)c(CO)c1)C(=O)c1cc(Cl)ccc1NS(=O)(=O)c1ccc(Oc2ccccc2Cl)cc1,inhibition,[1],14.6%
COc1ccccc1OCCCN(C)C(=O)C1CCN(c2ccc(C=O)cc2)CC1,inhibition,[2],22.6%
CC(C)(COC(=O)c1cccc(F)c1)NC(=O)c1cc(N)cc(Cl)c1,inhibition,"PRVABC59, Concentration 49.5 uM, Number of replicates 2.0, Standard deviation 1.1247891306000573 %",3.45%
same,inhibition,"PRVABC59, Concentration 99.01 uM, Number of replicates 2.0, Standard deviation 1.4129417390724304 %",5.8%
same,inhibition,"PRVABC59, Concentration 198.0 uM, Number of replicates 2.0, Standard deviation 1.2082537148179389 %",9%
NCc1cccc(NC(=O)C2CN(C(=O)OCc3ccccc3)C2)c1,inhibition,"PRVABC59, Concentration 49.5 uM, Number of replicates 2.0, Standard deviation 0.7047125451631892 %",1.12%
same,inhibition,"PRVABC59, Concentration 99.01 uM, Number of replicates 2.0, Standard deviation 1.0691153353532887 %",3.88%
same,inhibition,"PRVABC59, Concentration 198.0 uM, Number of replicates 2.0, Standard deviation 0.2800776094724739 %",10.1%
O=Cc1ccc(N2CCC(C(=O)NCCNC(=O)c3ccccc3Cl)CC2)cc1,inhibition,[2],20.1%
CC(=O)N[C@@H](CCCCN)C(=O)Nc1cccc2c(CO)cc(C)nc12,inhibition,"PRVABC59, Concentration 49.95 uM, Number of replicates 2.0, Standard deviation 2.062511665720634 %",70.2%
same,inhibition,"PRVABC59, Concentration 99.9 uM, Number of replicates 2.0, Standard deviation 0.26572610179233236 %",93.5%
CC(=O)N[C@@H](Cc1ccc(CN)cc1)C(=O)Nc1cccc2c(CO)cc(C)nc12,inhibition,"PRVABC59, Concentration 49.95 uM, Number of replicates 2.0, Standard deviation 1.5120886598590335 %",62.5%
same,inhibition,"PRVABC59, Concentration 99.9 uM, Number of replicates 2.0, Standard deviation 0.31634008358167093 %",95.8%
CC(=O)N[C@@H](CCCN)C(=O)Nc1ccccc1Cc1cccc2c(CO)cc(C)nc12,inhibition,"PRVABC59, Concentration 49.95 uM, Number of replicates 2.0, Standard deviation 1.2164295290794762 %",11.2%
same,inhibition,"PRVABC59, Concentration 99.9 uM, Number of replicates 2.0, Standard deviation 0.5089666913167087 %",30.6%
CC(=O)N[C@@H](CCCCN)C(=O)Nc1ccccc1Cc1cccc2c(CO)cc(C)nc12,inhibition,"PRVABC59, Concentration 49.95 uM, Number of replicates 2.0, Standard deviation 1.4556435772845158 %",-3.65%
same,inhibition,"PRVABC59, Concentration 99.9 uM, Number of replicates 2.0, Standard deviation 0.5191459981690598 %",11.6%
CC(=O)N[C@@H](CCCN)C(=O)Nc1cccc2c(CO)cc(C)nc12,inhibition,"PRVABC59, Concentration 49.95 uM, Number of replicates 2.0, Standard deviation 2.340889239911572 %",9.01%
same,inhibition,"PRVABC59, Concentration 99.9 uM, Number of replicates 2.0, Standard deviation 2.049858170273299 %",41.2%
Cc1cc(CO)c2cccc(C[C@H](NC(=O)Cc3cccc(CN)c3)C(=O)O)c2n1,inhibition,"PRVABC59, Concentration 49.95 uM, Number of replicates 2.0, Standard deviation 1.661005908968333 %",-1.72%
same,inhibition,"PRVABC59, Concentration 99.9 uM, Number of replicates 2.0, Standard deviation 1.2746087015891263 %",6.96%
Cn1cc(CNC(=O)c2ccccc2[C@@H]2CCCNC2)cn1,inhibition,"PRVABC59, Concentration 49.5 uM, Number of replicates 2.0, Standard deviation 1.3820269413959925 %",-1.82%
same,inhibition,"PRVABC59, Concentration 99.01 uM, Number of replicates 2.0, Standard deviation 1.129463511127855 %",-0.227%
same,inhibition,"PRVABC59, Concentration 198.0 uM, Number of replicates 2.0, Standard deviation 0.6425212666298173 %",0.6%

# From ChEMBL document CHEMBL5606458, “ASAP - ZIKV NS2B-NS3 protease fluorescence single point” (2024)
